# Test system: HepG2
# Test: GSK_TCMDC: Percent inhibition of human HepG2 cell line. Test compounds present at 10uM.
# Type: functional
row,SMILES,Inhibition [%]
1,O=C(Nc1cccc(-c2nn3ncccc3c2-c2ccnc(Nc3cccc(-c4cnco4)c3)n2)c1)c1c(F)cccc1F,96
2,Cc1ccc(C2=NNC3(S2)C(=O)Nc2ccc(C)cc23)cc1 (stereo not given),35
3,NC(=O)c1ccccc1Nc1nc(Nc2ccc(N3CCOCC3)cc2)ncc1[N+](=O)[O-].O=C(O)C(F)(F)F,53
4,COc1cc2nc(NCCn3cccn3)nc(NCCc3ccccc3)c2cc1OC,12
5,O=C(NCCN1CCOCC1)c1csc(C2CCCN(C(=O)c3ccc(O)c(-c4cc(Cl)cc(Cl)c4)c3)C2)n1 (stereo not given),12
6,O=[N+]([O-])c1ccccc1/C=N/Nc1ccnc2cc(Cl)ccc12,0
7,COc1cccc(C(=O)NC(c2ccccc2OC)c2cc(Cl)c3cccnc3c2O)c1 (stereo not given),58
8,CCCc1cc(NCc2ccncc2)nc(Nc2ccc(F)cc2)n1,9
9,NC(=O)c1ccc(-c2ccc3ccnc(N)c3c2)cc1.O=C(O)C(F)(F)F,56
10,O=C(NCCCN1CCOCC1)c1csc(Nc2ccc(Cl)c(Cl)c2)n1,5
11,CC1CCN(CCNC(=O)c2ccc3c(=O)n(Cc4ccc(Cl)cc4)c(=S)[nH]c3c2)CC1,6
12,COc1cccc(-c2cc(C(F)(F)F)n3ncc(C(=O)Nc4cc(Cl)ccc4O)c3n2)c1,0
13,Cn1nc(-c2cccc(CN[C@@H]3CCc4ccc(O)cc43)c2)c2cnc(NC3CCCC3)nc21,6
14,Cl.N=C1C=C(N)C(=O)c2ccccc21,99
15,Cc1cc(NC2CCN(Cc3ccccc3)CC2)nc(NCCCCc2ccccc2)n1,65

# Reference: ChEMBL document CHEMBL1157539, “Thousands of chemical starting points for antimalarial lead identification” (Nature, 2010)
